Source: PubChem BioAssay (NCATS)
Values joined by “and” are separate entries in the source; they are usually repeats but may differ in a detail not shown here. Identical values can stand only once. Results filed as inconclusive are left out. Entries that show only a call come without a potency. Active and inactive are the calls of the source. Unless noted, the call rests on the fitted dose curve.

Tests used:
[1] = target: Glucocorticoid receptor (Homo sapiens) (UniProt P04150); test: qHTS assay for small molecule antagonists of glucocorticoid receptor signaling (AID 588533; active means well fitted inhibition curve with a large enough effect in the signal ratio, with a control signal flat, not every such curve was filed as active; the % refers to the signal ratio;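 further: cells stimulated with 2 nM dexamethasone as agonist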; further: potency means the concentration at half of the fitted maximal effect)
In short: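 Antagonist-mode qHTS: compound titrations added to GRE-bla HeLa cells, then dexamethasone 2 nM final; 18 h, 37 C. CCF4 FRET fluorescence normalized to dexamethasone and DMSO; IC50 from Hill fit.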

[2] = qHTS assay for small molecule antagonists of peroxisome proliferator-activated receptor delta signaling (AID 588535; active means well fitted inhibition curve with a large enough effect in the signal ratio, with a control signal flat, not every such curve was filed as active; the % refers to the signal ratio;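 on max response: cells co-treated with a PPAR-delta agonist as stimulator during compound exposure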); settings: HEK293T PPARd-UAS-bla, beta-lactamase FRET ratio, 18 h; 460 nm channel
In short: (§1)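 HEK293T PPAR-delta-UAS-bla cells, 4000/well, 2% charcoal/dextran FBS; 5 h 37 C; cpd titration; 18 h 37 C; CCF4 2 h RT; FI 460/530 nm; Hill fit → IC50, efficacy.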

[3] = target: Peroxisome proliferator-activated receptor delta (Homo sapiens) (UniProt Q03181); test: as above
In short: as §1

[4] = target: Peroxisome proliferator-activated receptor gamma (Homo sapiens) (UniProt P37231); test: qHTS assay for small molecule agonists of peroxisome proliferator-activated receptor gamma signaling (AID 588536; active means well fitted curve in the direction sought with a large enough effect in the signal ratio, with a control signal flat, not every such curve was filed as active; the % refers to the signal ratio)
In short: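 Ratiometric blue/green fluorescence (405 nm excitation; 460 and 530 nm emission) from CCF4-loaded HEK293 reporter cells serves as signal. Exposure to test compounds lasts 16 h at 37 C in medium containing 1% charcoal/dextran-treated serum.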

[5] = target: Peroxisome proliferator-activated receptor gamma (Homo sapiens) (UniProt P37231); test: qHTS assay for small molecule antagonists of peroxisome proliferator-activated receptor gamma signaling (AID 588537; active means well fitted inhibition curve with a large enough effect in the signal ratio, with a control signal flat, not every such curve was filed as active; the % refers to the signal ratio;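 further: reporter cells co-stimulated with 50 nM rosiglitazone agonist during compound treatment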)
In short: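 Antagonist mode, beta-lactamase reporter in HEK293; charcoal/dextran FBS 1%; 3000 cells/well, 37 C 6-6.5 h; cpd titration + rosiglitazone 50 nM final, 16 h 37 C; CCF4, 2 h RT; 460/530 nm; Hill fit → IC50, efficacy.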

[6] = target: Vitamin D3 receptor (Homo sapiens) (UniProt P11473); test: qHTS assay for small molecule antagonists of vitamin D receptor signaling (AID 588541);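 further: receptor activated by calcitriol during compound treatment; series mostly up to about 77 µM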
In short: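 Antagonist-mode beta-lactamase reporter assay: HEK293T VDR-UAS-bla cells were exposed to titrated compound alongside 1-alpha,25-dihydroxyvitamin D3 at 3 nM final for 16 h. Values were normalized to the 50 nM agonist control and DMSO basal, with IC50 and efficacy from Hill equation fits.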

[7] = target: Vitamin D3 receptor (Homo sapiens) (UniProt P11473); test: qHTS assay for small molecule agonists of vitamin D receptor signaling (AID 588543)
In short: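 VDR-UAS-bla HEK293T cells, 2000/well, 2% charcoal-stripped FBS; compound titration 16 h at 37 C; CCF4 beta-lactamase ratio read. Normalized to 50 nM 1-alpha,25-dihydroxyvitamin D3 (100%) and DMSO; Hill fit gives EC50, efficacy.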

[8] = qHTS assay for small molecule agonists of retinoid X receptor alpha signaling (AID 588544); settings: HEK293T RXRa-UAS-bla, beta-lactamase reporter, 18 h; 530 nm emission
[9] = target: Retinoic acid receptor RXR-alpha (Homo sapiens) (UniProt P19793); test: as above
[10] = target: Thyroid hormone receptor beta (Homo sapiens) (UniProt P10828); test: qHTS assay for small molecule agonists of thyroid hormone receptor beta signaling (AID 588545); further: potency means the concentration at half of the fitted maximal effect
In short: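 HEK 293 TR-UAS-bla; agonist mode; 18 hrs, 37 C; CCF4, ex 405/em 460 and 530 nm; norm. T3 10 nM = 100%, DMSO = 0%; Hill fit → EC50, efficacy.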

Sequence of Retinoic acid receptor RXR-alpha (Homo sapiens) (P19793 whole entry, looked up): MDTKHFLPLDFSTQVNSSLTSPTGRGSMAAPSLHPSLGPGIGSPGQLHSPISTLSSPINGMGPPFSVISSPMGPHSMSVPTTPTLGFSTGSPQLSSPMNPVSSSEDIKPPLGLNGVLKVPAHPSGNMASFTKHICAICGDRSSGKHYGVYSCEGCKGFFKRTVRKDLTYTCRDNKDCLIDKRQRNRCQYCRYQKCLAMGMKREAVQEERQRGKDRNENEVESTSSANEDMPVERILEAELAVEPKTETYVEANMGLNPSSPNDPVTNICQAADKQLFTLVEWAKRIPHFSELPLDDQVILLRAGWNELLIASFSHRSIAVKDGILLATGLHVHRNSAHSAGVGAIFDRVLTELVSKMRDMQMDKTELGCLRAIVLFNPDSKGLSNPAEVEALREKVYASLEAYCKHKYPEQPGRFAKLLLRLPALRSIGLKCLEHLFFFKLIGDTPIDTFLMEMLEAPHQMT
Sequence of Peroxisome proliferator-activated receptor gamma (Homo sapiens) (P37231 whole entry, looked up): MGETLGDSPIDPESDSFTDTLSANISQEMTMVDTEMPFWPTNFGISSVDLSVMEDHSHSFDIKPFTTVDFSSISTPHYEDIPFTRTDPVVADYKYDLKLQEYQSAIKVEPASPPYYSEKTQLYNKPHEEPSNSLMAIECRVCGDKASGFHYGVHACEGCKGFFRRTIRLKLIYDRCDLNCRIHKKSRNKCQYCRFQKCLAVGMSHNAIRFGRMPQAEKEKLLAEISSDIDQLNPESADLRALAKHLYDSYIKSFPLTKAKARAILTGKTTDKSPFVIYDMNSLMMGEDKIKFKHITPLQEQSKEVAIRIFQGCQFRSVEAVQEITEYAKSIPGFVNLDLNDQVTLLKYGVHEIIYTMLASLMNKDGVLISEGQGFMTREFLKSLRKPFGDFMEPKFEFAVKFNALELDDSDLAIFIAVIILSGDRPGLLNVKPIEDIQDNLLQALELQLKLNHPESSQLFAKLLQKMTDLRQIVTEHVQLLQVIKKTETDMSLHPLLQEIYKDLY
Sequence of Vitamin D3 receptor (Homo sapiens) (P11473 whole entry, looked up): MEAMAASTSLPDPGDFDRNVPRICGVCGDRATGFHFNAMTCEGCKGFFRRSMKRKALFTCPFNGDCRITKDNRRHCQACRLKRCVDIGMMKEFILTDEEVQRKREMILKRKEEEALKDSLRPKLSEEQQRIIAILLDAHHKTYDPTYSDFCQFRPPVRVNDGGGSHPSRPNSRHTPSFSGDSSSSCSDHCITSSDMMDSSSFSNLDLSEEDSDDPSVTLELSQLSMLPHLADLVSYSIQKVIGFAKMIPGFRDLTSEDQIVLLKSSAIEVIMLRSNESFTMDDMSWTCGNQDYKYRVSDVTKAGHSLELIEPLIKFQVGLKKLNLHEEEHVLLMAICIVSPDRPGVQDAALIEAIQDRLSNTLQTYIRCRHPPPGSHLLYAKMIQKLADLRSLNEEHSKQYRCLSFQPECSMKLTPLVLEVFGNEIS
Sequence of Peroxisome proliferator-activated receptor delta (Homo sapiens) (Q03181 whole entry, looked up): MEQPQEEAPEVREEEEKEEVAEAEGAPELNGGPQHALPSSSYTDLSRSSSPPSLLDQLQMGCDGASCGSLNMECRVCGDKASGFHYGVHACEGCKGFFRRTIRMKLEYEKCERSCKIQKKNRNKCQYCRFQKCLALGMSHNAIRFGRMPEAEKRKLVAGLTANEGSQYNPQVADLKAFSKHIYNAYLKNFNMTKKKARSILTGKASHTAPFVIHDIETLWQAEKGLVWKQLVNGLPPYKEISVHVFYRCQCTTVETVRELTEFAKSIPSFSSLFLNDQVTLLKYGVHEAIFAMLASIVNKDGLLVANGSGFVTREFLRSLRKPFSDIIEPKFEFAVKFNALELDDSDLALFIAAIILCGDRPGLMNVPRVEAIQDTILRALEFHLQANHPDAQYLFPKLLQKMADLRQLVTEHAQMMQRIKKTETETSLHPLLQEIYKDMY
Sequence of Glucocorticoid receptor (Homo sapiens) (P04150 whole entry, looked up): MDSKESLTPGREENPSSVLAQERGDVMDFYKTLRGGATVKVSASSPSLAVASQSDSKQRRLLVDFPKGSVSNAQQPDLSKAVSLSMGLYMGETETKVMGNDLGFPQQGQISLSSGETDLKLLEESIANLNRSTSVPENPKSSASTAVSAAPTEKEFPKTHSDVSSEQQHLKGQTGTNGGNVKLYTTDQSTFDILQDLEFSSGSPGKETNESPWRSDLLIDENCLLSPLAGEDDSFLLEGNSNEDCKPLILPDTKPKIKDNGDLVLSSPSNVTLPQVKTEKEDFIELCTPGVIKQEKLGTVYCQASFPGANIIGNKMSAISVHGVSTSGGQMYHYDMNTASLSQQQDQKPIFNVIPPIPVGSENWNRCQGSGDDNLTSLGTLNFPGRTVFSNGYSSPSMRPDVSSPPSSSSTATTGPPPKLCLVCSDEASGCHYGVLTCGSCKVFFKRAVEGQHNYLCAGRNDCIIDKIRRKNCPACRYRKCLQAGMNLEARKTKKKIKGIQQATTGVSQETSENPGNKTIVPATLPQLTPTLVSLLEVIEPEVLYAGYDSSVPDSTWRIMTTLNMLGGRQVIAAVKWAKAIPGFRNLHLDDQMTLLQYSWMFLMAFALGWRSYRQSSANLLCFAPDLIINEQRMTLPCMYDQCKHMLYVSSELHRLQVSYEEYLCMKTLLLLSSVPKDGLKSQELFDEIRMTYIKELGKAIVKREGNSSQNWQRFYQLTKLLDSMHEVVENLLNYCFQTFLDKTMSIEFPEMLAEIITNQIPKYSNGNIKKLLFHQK
Sequence of Thyroid hormone receptor beta (Homo sapiens) (P10828 whole entry, looked up): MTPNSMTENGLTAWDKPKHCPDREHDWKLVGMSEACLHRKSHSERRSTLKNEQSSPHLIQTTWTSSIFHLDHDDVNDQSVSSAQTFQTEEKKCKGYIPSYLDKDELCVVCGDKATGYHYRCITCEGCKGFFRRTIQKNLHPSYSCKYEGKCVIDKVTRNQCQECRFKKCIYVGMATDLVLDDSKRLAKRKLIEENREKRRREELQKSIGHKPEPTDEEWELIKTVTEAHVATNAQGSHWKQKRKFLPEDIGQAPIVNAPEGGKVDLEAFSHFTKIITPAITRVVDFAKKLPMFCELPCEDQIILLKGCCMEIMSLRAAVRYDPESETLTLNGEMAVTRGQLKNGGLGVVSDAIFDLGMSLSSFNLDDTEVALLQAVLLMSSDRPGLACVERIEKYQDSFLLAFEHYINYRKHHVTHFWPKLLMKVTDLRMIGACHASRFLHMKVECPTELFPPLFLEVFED

Cc1ccc(S(=O)(=O)NC(=O)NN2CCCCCC2)cc1
Potency [1]: inactive
max response [2]: 47.3%
outcome [3]: inactive
outcome [4]: inactive
outcome [5]: inactive
outcome [6]: inactive
outcome [7]: inactive
max response [8]: -3.25%
outcome [9]: inactive
Potency [10]: inactive

CCCCOCCOCCOCc1cc2c(cc1CCC)OCO2
max response [2]: 7.63%
outcome [3]: inactive
outcome [4]: inactive
outcome [5]: inactive
max response [8]: 14.8% and -2.85%
outcome [9]: inactive
Potency [10]: inactive

COc1cc(Cc2cnc(N)nc2N)cc(OC)c1OC
Potency [1]: inactive
max response [2]: 38%
outcome [3]: inactive
outcome [4]: inactive
outcome [5]: inactive
outcome [6]: inactive
outcome [7]: inactive
max response [8]: 1.73%
outcome [9]: inactive
Potency [10]: inactive

C[C@]12CCC(=O)C=C1CC[C@@H]1[C@@H]2C(=O)C[C@@]2(C)[C@H]1CC[C@]2(O)C(=O)CO
Potency [1]: 28.2 µM (active)
max response [2]: 10.6%
outcome [3]: inactive
outcome [4]: inactive
outcome [5]: inactive
outcome [6]: inactive
outcome [7]: inactive
max response [8]: 17.3%
outcome [9]: inactive
Potency [10]: inactive

NC(=O)N1c2ccccc2C=Cc2ccccc21
max response [2]: 34.8%
outcome [3]: inactive
outcome [4]: inactive
outcome [5]: inactive
max response [8]: -3.76% and -20.7%
outcome [9]: inactive
Potency [10]: inactive

Nc1ncn([C@@H]2O[C@H](CO)[C@@H](O)[C@H]2O)c(=O)n1
Potency [1]: 7.94 µM (active) and 5.62 µM (active)
outcome [7]: inactive
max response [8]: -23.8%
outcome [9]: inactive
Potency [10]: inactive

COC(=O)[C@H]1[C@H]2C[C@@H]3c4[nH]c5cc(OC)ccc5c4CCN3C[C@H]2C[C@@H](OC(=O)c2cc(OC)c(OC)c(OC)c2)[C@@H]1OC
Potency [1]: inactive
Potency [10]: inactive

COc1ccc(CN(CCN(C)C)c2ccccn2)cc1
max response [2]: 15.1%
outcome [3]: inactive
outcome [4]: inactive
max response [8]: 16.3%
outcome [9]: inactive
Potency [10]: inactive

O=c1[nH]c(=O)n([C@H]2C[C@H](O)[C@@H](CO)O2)cc1Br
max response [2]: -1.7%
outcome [3]: inactive
outcome [4]: inactive
outcome [6]: inactive
outcome [7]: inactive
max response [8]: 16.6%
outcome [9]: inactive
Potency [10]: inactive

CC(=O)[C@@]1(O)CC[C@H]2[C@@H]3CCC4=CC(=O)CC[C@]4(C)[C@H]3CC[C@@]21C
outcome [7]: inactive
max response [8]: 13.3%
outcome [9]: inactive

O=C(O)CCCCCCCC(=O)O
outcome [4]: inactive
outcome [5]: inactive
outcome [6]: inactive
outcome [7]: inactive
max response [8]: -21.3%
outcome [9]: inactive
Potency [10]: inactive

CC(C)(Oc1ccc(CCNC(=O)c2ccc(Cl)cc2)cc1)C(=O)O
Potency [1]: inactive
outcome [5]: inactive
outcome [6]: inactive
outcome [7]: inactive
max response [8]: 19.7%
outcome [9]: inactive
Potency [10]: inactive

NC(=Nc1ccccc1)Nc1ccccc1
Potency [1]: inactive
max response [2]: 0.0144% and 57.9%
outcome [3]: inactive
outcome [4]: inactive
outcome [5]: inactive
max response [8]: 3.91%
outcome [9]: inactive
Potency [10]: inactive

CCCCNC(=O)NS(=O)(=O)c1ccc(C)cc1
Potency [1]: inactive
max response [2]: -29.2% and 9.07%
outcome [3]: inactive
outcome [4]: inactive
outcome [5]: inactive
outcome [6]: inactive
outcome [7]: inactive
max response [8]: -17.3%
outcome [9]: inactive
Potency [10]: inactive

C[C@]12C=CC(=O)C=C1CC[C@H]1[C@@H]3C[C@@H](O)[C@](O)(C(=O)CO)[C@@]3(C)C[C@H](O)[C@@]12F
Potency [1]: inactive
max response [2]: 10.9%
outcome [3]: inactive
outcome [4]: inactive
outcome [5]: inactive
outcome [6]: inactive
outcome [7]: inactive
max response [8]: -12%
outcome [9]: inactive
Potency [10]: inactive

CN=C(NC#N)NCCSCc1nc[nH]c1C
max response [2]: -4.23%
outcome [3]: inactive
outcome [4]: inactive
outcome [5]: inactive
outcome [6]: inactive
outcome [7]: inactive
max response [8]: 10.9%
outcome [9]: inactive
Potency [10]: inactive

CC(=O)Nc1nnc(S(N)(=O)=O)s1
outcome [4]: inactive
outcome [5]: inactive
max response [8]: -3.24%
outcome [9]: inactive

Nc1nc(N)c2nc(-c3ccccc3)c(N)nc2n1
outcome [5]: inactive
Potency [10]: 22.4 µM (active)
